Screening results from PubChem BioAssay.
KCNQ2 pot – KCNQ2 (rat) channel potentiation | B-score at 10 µM | O88943 | CHO-K1 KCNQ2, FluxOR thallium flux fluorescence; stronger effect = higher value | actives 0.54% (n = 310,000);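 active means fluorescence ratio B-score at least 3 SD of library B-scores, with initial fluorescence B-score within 3 of them, cut at about 5.3 in these data; same plate scores as AID 2156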;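 further: B-score of peak minus minimum over baseline fluorescence ratio after K+ and Tl+ stimulus; positive B-score means potentiation of KCNQ2 with more thallium influx and brighter signal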
KCNQ2 block – KCNQ2 (rat) channel inhibition; AID 2156; B-score at 10 µM; O88943; actives 1.1% (n = 310,000); CHO-K1 KCNQ2, FluxOR thallium flux, 20 min; stronger effect = lower value;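 active means fluorescence ratio B-score at most minus 3 library SDs, with starting brightness B-score within 2 library SDs, cut at about -5.5 in these data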
* = called active by the depositor; i = inactive; nt = not tested or not shown. Shown are actives, neighbours in structure and some others; about 1.6% of the full set was active somewhere.

SMILES	KCNQ2 pot	KCNQ2 block
Cc1cc(C)c2c(=O)n(CC(=O)NC3CCCC3)sc2n1	4.2	i
CN(C)CCNc1nc(-c2ccco2)c2c(c1C#N)CC(C)(C)OC2	nt	i
Cc1cc2ncn(-c3ncnc4sc5c(c34)CCCC5)c2cc1C	nt	i
CCOC(=O)C1CCN(C(=O)c2ccc3c(=O)n4nc(Nc5cc(C)ccc5C)sc4nc3c2)CC1	-5.8	-5.8*
Cc1[nH]c(C)c(S(=O)(=O)NCc2ccc(Cl)cc2)c1C(=O)N1CCCC1	0.82	i
O=C1CC(=C(c2ccccc2)c2ccccc2)C(=O)N1CCCN1CCN(c2cccc(Cl)c2)CC1	nt	i
CCOc1ccccc1/C=C(/NC(=O)c1ccccc1)C(=O)N1CCCCC1	nt	i
COc1ccc(NC(=O)N(C2CCCCC2)C(C)c2cccnc2)c(OC)c1 (configuration not stated)	nt	i
COc1ccc(-c2cc(C(=O)N3CCCCCC3)c3ccccc3n2)c(OC)c1	nt	i
Cc1cccc(C)c1-n1c(C)cc(/C=N\NC(=O)CC(=O)NC2CCCCC2)c1C	8.4*	i
c1coc(-c2nnc(-c3ccco3)nn2)c1	nt	i
c1ccc(-c2csc3ncnc(N4CCOCC4)c23)cc1	nt	i
COc1ccc2c(c1)C(C)CC(C)(C)N2C(=O)CSc1nc2ccccc2s1 (configuration not stated)	-7.5	-7.5*
CN(CC(=O)Nc1ccccc1Cl)C(=O)c1ccc(-c2cccc(C(F)(F)F)c2)o1	nt	i
COC(=O)c1c(C(=O)OC)c(-c2cccc(F)c2)n2c1CS(=O)C2 (configuration not stated)	0.66	i
CCNc1ccc(Br)cc(C(=O)/C=C/c2ccc(Cl)cc2Cl)c1=O	-5.8	-5.8*
O=C1CC(c2ccccc2)CC(O)=C1C=NCc1ccccc1Cl (configuration not stated)	nt	i
COc1ccc(NC(=O)/C(Cl)=C(/Cl)S(=O)(=O)Cc2ccc(C)cc2)cn1	5.4*	i
O=C(NCC(c1ccco1)N1CCc2ccccc2C1)c1ccc(F)cc1 (configuration not stated)	-5.7	-5.7*
CCCOc1ccc(C(=O)N(CC(C)C)c2c(N)n(Cc3ccccc3)c(=O)[nH]c2=O)cc1	0.14	i
Cc1ccc(S(=O)(=O)Nc2nc3ccccc3nc2Nc2cccc(S(=O)(=O)N3CCCC3)c2)cc1	nt	i
CC(=O)N/N=C/c1ccccc1OCCOc1cccc(C)c1	0.99	i
Cc1cccc(N2CCN(C(=O)CSCc3c(C)noc3C)CC2)c1C	-6	-6*
COc1cccc(-c2cc(C(F)(F)F)n3ncc(C(=O)N4CCc5ccccc5C4)c3n2)c1	nt	i
CC(C)(C)OC(=O)N[C@@H](COCc1ccccc1)C(=O)N[C@@H](CO)[C@H](O)[C@@H]1C[C@@H]1C(=O)NC1CCCCC1	nt	i
SMILES	KCNQ2 pot	KCNQ2 block
CN(C1=C(NC(=O)c2ccccc2)C(=O)c2ccccc2C1=O)C1CCS(=O)(=O)C1 (configuration not stated)	3.5	i
COC(=O)c1cn(NC(=O)Cc2cccc(C(F)(F)F)c2)c(=O)c2ccccc12	3.5	i
C=CCn1cn[nH]c1=S	-8.3	-8.3*
N/C(=N\OC(=O)c1cc(-c2ccccc2)nc2ccccc12)c1ccc(Cl)cc1	-6.2	-6.2*
CCN1CCN(C(=O)C2CCCN(S(=O)(=O)c3cccc4nsnc34)C2)CC1 (configuration not stated)	0.12	i
O=C(CCC(=O)N1CCN(S(=O)(=O)c2ccc(Cl)cc2)CC1)Nc1ccc(Cl)cc1Cl	0.1	i
O=C(CCNC(=O)c1ccccc1Cl)Nc1ccc(Cl)c(C(F)(F)F)c1	0.53	i
CCCC[C@@H]1C[C@H]1[C@@H](NC(=O)c1ccco1)c1ccc(Cl)cc1	nt	i
O=C(NCCCN1CCOCC1)C(=O)NCc1ccc(Cl)cc1	nt	i
CN1CCN(C(=O)C2=C[C@H](c3csc4ccccc34)C[C@H](OCc3ccc(CO)cc3)O2)CC1	nt	i
CCc1ccc(-c2nc(CN3CCC(C(=O)NCCN(CC)c4ccccc4)CC3)c(C)o2)cc1	-6.5	-6.5*
CCOC(=O)C(Cc1ccccc1)C(=O)NCc1cccnc1 (configuration not stated)	0.94	i
CN(C)c1ccc(C(=O)Nc2ccc(O)c3c(=O)cc(-c4ccccc4Cl)oc23)cc1	-5.8	-5.8*
Cc1ccc(N=Nc2ccc(O)cc2)c(Br)c1	-5.7	-5.7*
Cc1cc(-n2cnnn2)cc(C)c1S(=O)(=O)N(C)c1ccccc1	1.2	i
CN(C)S(=O)(=O)Nc1cc(F)cc(F)c1	nt	i
CCN(Cc1ccccc1)C(=O)c1oc2ccc(C)cc2c1C	-5.8	-5.8*
Cc1cccc(-c2noc(CN(C(=O)/C=C/c3ccccc3Cl)C(C)C)n2)c1	nt	i
Cc1cc(C)c(NC(=O)/C(=C/c2ccco2)c2ccccc2)c(C)c1	-6	-6*
COc1ccccc1CN(C)C(=O)c1cnc(C)cn1	0.37	i
Cc1cccc(N2CCN(C(=O)COc3cccc4c3OC(C)(C)C4)CC2)c1C	nt	i
COc1ccc(NC(=O)CCC(=O)N2CCOCC2)c([N+](=O)[O-])c1	nt	i
O=C(Cn1c(=O)c2cccn2c2ccccc21)NCCc1ccccc1	0.12	i
O=[N+]([O-])c1ccc(S(=O)(=O)NCC(c2cccnc2)N2CCc3ccccc32)cc1 (configuration not stated)	1.6	i
O=C(CCCC(=O)OCC(Cl)=C(Cl)Cl)Nc1cccc2ccccc12	nt	i
SMILES	KCNQ2 pot	KCNQ2 block
C=CCOc1c(Cl)cc(C(=S)N2CCCC2)cc1OCC	nt	i
Cc1ccc(-c2cc(C(F)F)n3ncc(C(=O)N4CCN(c5cccc(C)c5C)CC4)c3n2)cc1	-6.4	-6.4*
Cc1ccccc1NC(=O)CC1SC(=Nc2ccc(O)cc2)NC1=O (configuration not stated)	0.93	i
COc1ccc(NC(=O)c2nn(C34CC5CC(CC(C5)C3)C4)cc2[N+](=O)[O-])cc1	0.35	i
COc1ccccc1CNC(=O)CCC(=O)N1CC(C)Sc2ccccc21 (configuration not stated)	-6.3	-6.3*
O=C(Cc1ccccc1)NCC(=O)OCC(=O)c1ccc(Cl)cc1	nt	i
NS(=O)(=O)c1ccc(CCNC(=O)CN2CCC(Cc3ccccc3)CC2)cc1	0.06	i
Cc1ccccc1-c1nc(C#N)c(N2CCC(C)CC2)o1	-8.1	-8.1*
COc1ccccc1NC(=O)c1cc(C)oc1C	nt	i
Cc1onc(-c2ccccc2)c1C(=O)N/N=C/c1cn(C)c2ccccc12	-6.4	-6.4*
O=C(CSCc1ccccc1)N1CCN(c2cccc(C(F)(F)F)c2)CC1	-6.5	-6.5*
CC(C)(C)n1nc2c(c1NC(=O)Cc1cccs1)CSC2	9.5*	i
CC(C)(C)c1cc(C(=O)Nc2cccc3ccccc23)ccn1	-5.8	-5.8*
CCOC(=O)CNc1c(-c2ccc(O)cc2)nc2ccccn12	nt	i
Cn1nnnc1SCC(=O)Nc1ccc(S(=O)(=O)N2CCOCC2)cc1	nt	i
O=C(NCCCN1CCOCC1)C(=O)NCc1ccco1	1.2	i
